# Only some compounds are listed: those with a hit (about 19% of all), similar ones and a draw of the others.
# HT1080 IDH1KD tx: kills HT-1080 cells with IDH1 knockdown; HT-1080 IDH1 knockdown viability, ATP luminescence, 48 h; Potency, µM (titrated, usually from 46.1 µM), inactives show at the highest dose activity, negative = toxicity, most hits filed as cytotoxic; 360,000 tested, 2% active; AID 686971;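 further: potency means the concentration at half of the fitted maximal effect; 0% = DMSO wells and -100% = cell-free medium wells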
#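 CellTiter-Glo luminescence after 48 h compound exposure at 37 degrees C of IDH1-knockdown HT-1080 cells in 5% FBS RPMI. %Activity scaled between DMSO wells and cell-free media wells, with curves fitted and assigned curve classes.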
# IL-1B inflam inh: inhibitors of inflammasome signaling (IL-1 beta secretion); THP-1 LPS/ATP IL-1B secretion, AlphaLISA, 16 h; hits give low values; activity change, % at 57.5 µM; 360,000 tested, 4.7% active; AID 743279; in the data active means activity change below about -50%; inconclusive means mostly about -30% to -49%
#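 Secreted IL-1B measured by AlphaLISA bead assay after 16 h compound exposure of THP-1 cells; compounds (final up to 57.5 uM) added 1 h before LPS (250 ng/mL) and ATP (1.25 mM) stimulation; lower signal means less secretion.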
# DT40 TDP1 no CPT: qHTS for Inhibitors of human tyrosyl-DNA phosphodiesterase 1 (TDP1): qHTS in cells in absence of CPT | DT40 Tdp1-/- hTDP1 cells, no CPT, ATP luminescence, 48 h | Potency, µM (titrated, usually from 46.2 µM), inactives show top-dose activity change, negative = growth inhibition, actives largely listed as inhibitors | 420,000 tested, 15% active | AID 686978, 2013; further: potency means the concentration at half of the fitted maximal effect; nearly all actives have a fitted effect of over 55% in size
#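 Readout: luminescence from CellTiter-Glo after 30 min in the dark at RT. Cells: DT40 Tdp1-/- with stable hTDP1, 400/well. Exposure: compounds alone, ≥48 hr, 37 °C.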
# HT1080-NT tox: kills 2HG-producing HT-1080-NT fibrosarcoma cells | 360,000 tested, 1.6% active | Potency, µM (doses to about 46.1 µM), inactives show at the top dose activity, negative = less viability, hits mostly cytotoxic | HT-1080-NT fibrosarcoma viability, CellTiter-Glo ATP luminescence, 48 h | AID 686970;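 further: NT is the 2HG producing partner of a matched IDH1 knockdown line; potency means the concentration at half of the fitted maximal effect; 0% = DMSO-treated cells and -100% = media-only wells without cells; nearly all actives have a fitted effect of over 55% in size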
#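 Viability of the 2HG-overproducing fibrosarcoma line after 48 hours of compound exposure at 37 degrees C was determined by luminescence with CellTiter-Glo, and concentration-effect curves were then fitted and categorized.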
# DT40 TDP1 CPT: DT40-hTDP1 cell growth loss with CPT; chicken DT40 Tdp1-/-;hTDP1 cells + 20 nM CPT, ATP luminescence, 48 h; Potency, µM (top dose mostly 46.2 µM), for inactives: at the highest dose activity change, negative = growth inhibition, most hits filed as inhibitors; 420,000 tested, 12% active; AID 686979; further: potency means the concentration at half of the fitted maximal effect; nearly all actives have a fitted effect of over 55% in size
#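 Cell growth measured by CellTiter-Glo luminescence after a minimum 48 h, 37 C compound exposure with 20 nM CPT in Tdp1-knockout DT40 cells stably expressing hTDP1, seeded 400/well; qHTS titration format.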
# ELG1 DNA repair: inhibitors of ELG1-dependent DNA repair in HEK293T cells; 330,000 tested, 2.3% active; Potency, µM (highest dose often 46.1 µM), without a hit: at the top dose activity change, negative = inhibition, actives largely listed as inhibitors; HEK293T ELG1-luciferase reporter, luminescence, 16 h; DNA damage induced by 5-fluorouridine; AID 504467; further: potency means the concentration at half of the fitted maximal effect; nearly all actives have a fitted effect of over 55% in size
#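 Cells (2,000 per well) received 5-fluorouridine plus test compound or DMSO and were incubated 16 hr at 37 °C, 5% CO2. Luciferase activity was read by luminescence 30 min after ONE-Glo addition; signal suppression marked inhibition of damage-induced ELG1 function.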
# Starred values were filed as active, the others as inactive; ? = inconclusive; / = no result shown. Unless noted, the call rests on the fitted dose curve; in most records, active means well fitted curve in the direction sought with a large enough effect; inconclusive means small, poorly fitted or top-dose-only effect, or another doubt; inactive means no such curve, though single readings can be large; an effect the other way counts as inactive or inconclusive. Unless noted, on the % scale 0 is the no-effect control and ±100 the full control effect.
SMILES,HT1080 IDH1KD tx,IL-1B inflam inh,DT40 TDP1 no CPT,HT1080-NT tox,DT40 TDP1 CPT,ELG1 DNA repair
CCC(=O)N1N=C(c2cccc(NS(C)(=O)=O)c2)CC1c1cccs1 (centres undefined),0%,-8,?,3%,?,23µM*
COc1ccc(Nc2ncnc3c2cnn3C)c(OC)c1,/,/,-11%,/,-5%,/
O=C(Nc1cc2cc([N+](=O)[O-])ccc2oc1=O)c1cccs1,/,/,/,/,/,20%
Cc1ccc(-c2nc(=Nc3ccccc3)sn2-c2ccccc2)cc1,/,/,3.2µM*,/,3.5µM*,/
CCCOC(=O)c1ccc(Oc2cn[nH]c2-c2ccc(OCC)cc2O)cc1,?,-75*,?,?,?,?
C[C@@H]1CN([C@@H](C)CO)C(=O)CCCn2nncc2CO[C@@H]1CN(C)C(=O)C1CCCCC1,6%,11,-1%,9%,-19%,/
C/C(=N\NC(=O)c1ccccc1[N+](=O)[O-])c1c(O)cc(C)oc1=O,15%,5,?,20%,?,9%
CC(C)Cc1cc(CN2CCC(CO)(Cc3cccc(C(F)(F)F)c3)CC2)[nH]n1,?,-82*,?,?,?,5%
Nc1ccccc1C(=O)NN=Cc1cccnc1,5%,44,-2%,7%,-6%,/
O=C(NCC(c1ccco1)N1CCc2ccccc21)c1ccccc1 (centres undefined),-15%,-17,?,-24%,?,-10%
Cc1nc(N2CCOCC2)c2c3c(sc2n1)CCC3,-13%,16,?,0%,-8%,-7%
Cc1cccc2c1-c1sc(C(=O)Nc3ccccc3C(N)=O)cc1CO2,/,/,?,/,-28%,/
O=[N+]([O-])c1cc2c(cc1Br)CCN2,-5%,8,-13%,3%,12%,15%
COc1ccc(OC)c(Nc2c3c(nc4ccccc24)CCC3)c1,0.58µM*,-75*,0.58µM*,0.65µM*,0.73µM*,?
O=C(C1CCN(Cc2ccc(Cl)cc2)CC1)N1CCN(C(c2ccccc2)c2ccccc2)CC1,?,-53*,12µM*,?,?,-10%
COc1ccc(NC(=O)N2CCOc3ccc(Cl)cc32)cc1,/,/,-23%,/,-3%,/
CC(C)(C)C1CCc2c(sc(NC(=O)c3ccco3)c2C(N)=O)C1 (centres undefined),-13%,-22,?,-1%,?,?
COc1ccc(NC(=O)C2CCCN(CCCc3ccccc3)C2)cc1OCC(C)C (centres undefined),-11%,-85*,5.2µM*,?,7.3µM*,-22%
CC(=O)N(Cc1cccs1)Cc1cc2ccc(C)c(C)c2nc1Cl,-12%,-8,21µM*,-14%,18µM*,12µM*
Nc1nc2ncc(=O)[nH]c2c(=O)[nH]1,/,/,15µM*,/,-1%,/
C[C@@H](C(=O)Nc1cccc(S(=O)(=O)N2CCOCC2)c1)N1C(=O)C2CC=CCC2C1=O (some centres undefined),0%,29,-20%,1%,7%,8%
CCCCN1C(=O)C(CC(=O)NCc2cccc3ccccc23)CC(C(=O)N2CCOCC2)=C1C (centres undefined),1%,15,7%,6%,10%,/
O=C(NCc1cc(C(F)(F)F)ccc1Cl)c1cccc2c1C(=O)c1ccc(N3CCC(N4CCCCC4)CC3)cc1S2(=O)=O,-11%,92,2.9µM*,-24%,5.2µM*,/
Cc1cc(=O)oc2ccc(OCc3ccccc3)cc12,-7%,29,?,-15%,?,?
COc1cccc(C(C(=O)NC2CCCC2)N(C(=O)c2ccco2)c2ccc(NC(C)=O)cc2)c1OC (centres undefined),0%,-12,-30%,16%,-20%,6%
SMILES,HT1080 IDH1KD tx,IL-1B inflam inh,DT40 TDP1 no CPT,HT1080-NT tox,DT40 TDP1 CPT,ELG1 DNA repair
O=C(Nc1cc(S(=O)(=O)N2CCOCC2)ccc1N1CCCC1)c1ccc(F)cc1,9%,-22,?,11%,13µM*,15%
COC(=O)CCN1CCC(c2cc(-c3cccc(C(F)(F)F)c3)n[nH]2)CC1,17%,4,-23%,-3%,-7%,20%
Cc1cc(=O)n2[nH]c(-c3ccccc3)cc2n1,0%,85,-12%,-1%,-25%,/
CCN1C(=O)c2ccccc2Sc2ccc(NC(=O)Nc3cc(C)cc(C)c3)cc21,/,/,6.5µM*,/,12µM*,/
CC1O[C@@H](OCC2O[C@@H](Oc3cc(O)c4c(c3)OC(c3ccc(O)cc3)CC4=O)[C@H](O)[C@@H](O)[C@@H]2O)[C@H](O)[C@H](O)[C@H]1O (some centres undefined),-1%,-17,4%,-7%,-3%,21%
CC1=CC(C)(C)N(S(=O)(=O)c2ccc(C)cc2)c2ccc(C)cc21,6.3µM*,-4,18µM*,3.2µM*,5.8µM*,-2%
Cc1cc(C)c(S(=O)(=O)N/N=C/c2ccc([N+](=O)[O-])o2)c(C)c1,2%,-3,?,-13%,23µM*,14%
O=C(COC(=O)c1ccccc1C(=O)OCC(=O)NCCc1c[nH]c2ccccc12)NCCc1c[nH]c2ccccc12,-23%,-20,23µM*,?,?,?
CC(C)C[C@H]1CNC(=O)C(=O)N1C[C@H]1CCCN1C[C@H](CC(C)C)N1C[C@H](Cc2ccccc2)N(CCc2ccccc2)C(=O)C1=O,21%,27,29µM*,12%,21µM*,/
CCCN1CCc2nc(SCC(=O)Nc3ccc(C)c(Cl)c3)[nH]c(=O)c2C1,-2%,-8,18µM*,-1%,?,?
Cc1cc2c(NC(=O)Nc3ccc(C(C)(C)C)cc3)cccc2nn1,-14%,80,?,?,?,15µM*
CN(C)S(=O)(=O)NCC1CCCN(Cc2cc3ccccc3s2)C1 (centres undefined),-7%,11,?,-4%,?,/
Cc1ccc2nc(C)c3c(c2c1)N(c1ccc(F)cc1)CC3,15µM*,/,?,21µM*,10µM*,?
Cc1n(Cc2ccccc2)c2cc([N+](=O)[O-])ccc2[n+]1Cc1ccccc1,1%,-14,21µM*,0%,?,-8%
Cc1ccc(CNC(=O)CCC2CCCN(Cc3cc4ccccc4o3)C2)o1 (centres undefined),-9%,-6,?,-1%,?,?
O=C(CCCCn1c(=O)c2ccccc2n(CC(=O)Nc2ccc(F)cc2F)c1=O)NCc1ccccc1Cl,/,/,-19%,/,-10%,/
CCOC(=O)c1c2c(n(-c3ccc(OC)cc3)c1C)C(=O)C(=O)c1ccccc1-2,8.2µM*,-2,2.1µM*,15µM*,3.3µM*,/
CCCCCCNC(=O)Cc1ccc(Br)cc1,-5%,-3,-8%,-19%,0%,6%
